Experimental data reported in PubChem BioAssay (EPA / NIEHS).
The source made the active and inactive calls. Rule for the calls: active = hit-call score of the fitted dose curve at least 0.9, where 1 is the maximum; inconclusive = response in the unintended direction; inactive = score below 0.9.

Test: Tanguay_ZF_120hpf_MORT_legacy: (Legacy) Oregon State University Tanguay Lab 120 Hour Post-fertilization zebrafish Assay for Mortality (AID 2283633);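 for AC50: fitted as increase in binary mortality versus DMSO negative control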
Outline: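 Brightfield scoring of embryo death (binary) at 24 and 120 hpf; static exposure 6–120 hpf, 28C, sealed and foil-covered. Pronase-dechorionated 5D wild-type larvae, single embryo per well. DMSO 0.64% v/v; trimethyltin chloride 5uM positive control.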

Compound	outcome	AC50
Cc1cc(-c2ccc(N)c(C)c2)ccc1N	inactive	–
CCOC(=O)C(O)(c1ccc(Cl)cc1)c1ccc(Cl)cc1	inactive	–
ClC(Cl)=C(c1ccc(Cl)cc1)c1ccc(Cl)cc1	inactive	–
NS(=O)(=O)C(F)(F)C(F)(F)C(F)(F)C(F)(F)C(F)(F)C(F)(F)C(F)(F)C(F)(F)F	–	24.9 µM (active)
CC(c1ccc(O)cc1)(c1ccc(O)cc1)c1ccc(O)cc1	inactive	–
CN(C)CCO	inactive	–
c1cc2ccc3cccc4ccc(c1)c2c34	inactive	–
CCC(C)(c1ccc(O)cc1)c1ccc(O)cc1	–	36.9 µM (active)
ClC1=C(Cl)[C@]2(Cl)[C@@H]3[C@@H](Cl)[C@H]4O[C@H]4[C@@H]3C1(Cl)C2(Cl)Cl	inactive	–
Oc1ccc(C(c2ccc(O)cc2)(C(F)(F)F)C(F)(F)F)cc1	–	33 µM (active)
C=CC(=O)NCNC(=O)C=C	inactive	–
Cc1ccc(O)c(C)c1	inactive	–
CC(C)(O)C(=O)Nc1ccc([N+](=O)[O-])c(C(F)(F)F)c1	inactive	–
C[C@]12CCC(=O)C=C1CC[C@@H]1[C@@H]2CC[C@]2(C)C(=O)CC[C@@H]12	inactive	–
CC(C)C(=O)OCC(C)(C)C(OC(=O)C(C)C)C(C)C (stereo unspecified)	–	26.2 µM (active)
O=NN(c1ccccc1)c1ccccc1	inactive	–

Compound	outcome	AC50
O=C(N[C@H]1CN2CCC1CC2)c1cc2ccoc2cn1	inactive	–
CO/C=C(/C(=O)OC)c1ccccc1COc1cccc(C(F)(F)F)n1	inactive	–
CCC(C)c1cc([N+](=O)[O-])cc([N+](=O)[O-])c1O (stereo unspecified)	–	0.462 µM (active)
COS(=O)(=O)OC	inactive	–
Nc1ccc(-c2ccc(N)cc2)cc1	inactive	–
Cc1cccc([N+](=O)[O-])c1	inactive	–
O=C(O)C(F)(F)C(F)(F)C(F)(F)C(F)(F)C(F)(F)C(F)(F)C(F)(F)C(F)(F)F	inactive	–
CCCCCCCCCC[N+](C)(C)CCCCCCCCCC	–	13.6 µM (active)
CC(C)(c1ccccc1)c1ccc(O)cc1	–	19.1 µM (active)
ClC1=C(Cl)[C@]2(Cl)[C@@H]3[C@H]4C[C@H]([C@@H]5O[C@H]45)[C@@H]3[C@@]1(Cl)C2(Cl)Cl	inactive	–
Clc1ccc(Cl)cc1	inactive	–
Oc1c(Cl)c(Cl)c(Cl)c(Cl)c1Cl	–	0.801 µM (active)
C[C@]12CCC(=O)C=C1CC[C@@H]1[C@@H]2CC[C@@]2(C)[C@H]1CC[C@]2(C)O	inactive	–
O=C(NC(=O)c1c(F)cccc1F)Nc1cc(Cl)c(OC(F)(F)C(F)F)c(Cl)c1	inactive	–
Clc1ccc(C(c2ccccc2Cl)C(Cl)(Cl)Cl)cc1 (stereo unspecified)	inactive	–
